Consider 95 compounds from PubChem BioAssay AID1259313 (Sanford-Burnham Center for Chemical Genomics, 2017).

Hit rate of the full screen: of about 340,000 compounds, about 8,500 (2.5%) were called active. The sample holds actives, similar compounds and a random draw of the others, so the mix is not that of the screen. A number with no mark means an inactive call.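 How the source made its calls: active means melting temperature shift of at least 10% of the positive control shift, at one fixed dose; inactive means the rest.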

For this assay, the system named is Glutamate receptor ionotropic, NMDA 3A (GRIN3A) ligand-binding domain. The assay is described as follows: NR3A LBD thermal stabilization by compounds – biophysical, differential scanning fluorimetry, uHTS, primary screen (AID 1259313). The note with it: at 25 µM, stronger effect = higher value, 0% = protein alone, 100% = glycine-bound protein.
Take `COCC(C)NC(=O)CSc1nc2nn(-c3ccccc3)c(=O)c-2c2n1CCCCC2` (stereo not given): the Tm shift relative to glycine control was -0.39%.

In the case of `CCOc1cc(-c2noc(CCCC(=O)NC3CCCCC3)n2)ccc1OC`, the Tm shift relative to glycine control was -2.03%.

Turning to `Cn1c(Cc2cccc3ccccc23)nnc1SCC(=O)N1CCN(c2cccc(Cl)c2)CC1`, the Tm shift relative to glycine control is 5.43%.

In the case of `O=C(NCCSc1ccccc1)c1ccco1`, the Tm shift relative to glycine control was 0.71%.

With `COc1ccc(C(CNC(=O)c2ccc(S(=O)(=O)Nc3ccccc3C)cc2)N2CCOCC2)cc1` (stereo not given), the Tm shift relative to glycine control is 2.35%.

Turning to `Cc1ccc(S(=O)(=O)NCCc2nnc3ccc(SCc4cccnc4)nn23)cc1`, the Tm shift relative to glycine control is -2.44%.

In the case of `CC1CCCCN1S(=O)(=O)c1ccc(S(=O)(=O)N(CC(=O)Nc2ccccc2)Cc2cccs2)cc1` (stereo not given), the Tm shift relative to glycine control was -4.57%.

For the compound `CCCCC(=O)N(c1ccc(OC)cc1)C1C=CS(=O)(=O)C1` (stereo not given), the Tm shift relative to glycine control was -8.09%.

Consider `COc1cc(NC(=O)c2ccccc2NS(=O)(=O)c2ccc(Cl)s2)cc(OC)c1`, for which the Tm shift relative to glycine control was 21.3% (active).

Turning to `CCc1ccc(CN(C)C(=O)C2CCC(=O)N(Cc3cccc(OC)c3)C2)nc1` (stereo not given), the Tm shift relative to glycine control was 1.62%.

With `Cc1ccc(Nc2nc(CSc3nnnn3-c3ccccc3)cc(=O)[nH]2)cc1`, the Tm shift relative to glycine control was 10.7% (active).

With `COc1ccc(N2C(=O)C(CC(=O)Nc3ccccc3)N(Cc3ccc(OC)c(OC)c3)C2=O)cc1` (stereo not given), the Tm shift relative to glycine control was -3.64%.

Regarding `Cc1cnc(CN(C)C(=O)C2CCC(=O)N(CCc3cccc(F)c3)C2)[nH]1` (stereo not given), the Tm shift relative to glycine control is -3.25%.

As for `CCOC(=O)c1ccc(-n2c(CCC(=O)O)ccc2-c2ccccc2)cc1`, the Tm shift relative to glycine control was 0.18%.

Consider `COc1ccc(N2CCN(C(=O)CNC(=O)c3ccc(C(C)(C)C)cc3)CC2)cc1`, for which the Tm shift relative to glycine control is 3.46%.

For `CCc1cc(C(=O)c2ccc(OC)cc2)c(NC(=O)CN2CCN(C)CC2)s1`, the Tm shift relative to glycine control is -0.69%.

On to `Cc1ccc(CC(=O)Nc2ccc(OC(F)F)c(Cl)c2)cc1C`, for which the Tm shift relative to glycine control is 3.08%.

`COC(=O)C1NN=C(C(=O)c2ccc(Br)cc2)C1c1cccc(Br)c1` (stereo not given): the Tm shift relative to glycine control is -3.88%.

On to `O=C(NCc1ccc2c(c1)OCO2)C12CC3CC(CC(C3)C1)C2`, for which the Tm shift relative to glycine control is -0.27%.

Take `COc1ccc2c(C)cc3nnnn3c2c1`: the Tm shift relative to glycine control is 1.26%.

Turning to `COc1cc2[nH]c(=S)n(Cc3ccc(C)o3)c(=O)c2cc1OC`, the Tm shift relative to glycine control is 13.2% (active).

Take `Cc1ccc(N2CC(C(=O)NCCS(=O)(=O)N3CCN(c4ccccc4)CC3)CC2=O)cc1` (stereo not given): the Tm shift relative to glycine control was 0.09%.

With `C=CCN1C(=O)C(O)(CC(=O)c2ccccn2)c2ccccc21` (stereo not given), the Tm shift relative to glycine control was -0.48%.

For `O=C1c2ccccc2C(=O)C1C(=O)C1CC1`, the Tm shift relative to glycine control was 1.97%.

As for `Nc1c(-c2ccc(F)cc2)cnn1C1CCS(=O)(=O)C1` (stereo not given), the Tm shift relative to glycine control is -1.17%.

As to `O=C(NC(Cc1c[nH]c2ccccc12)C(=O)O)/C(=C/c1ccco1)NC(=O)c1ccccc1` (stereo not given), the Tm shift relative to glycine control was 5.13%.

As to `Cc1cccc(OCCNC(=S)NC(=O)c2cccnc2)c1`, the Tm shift relative to glycine control is 1.46%.

For `Cc1ccc(CN2C(=O)N/C(=C/c3cc(C)n(-c4ccccn4)c3C)C2=O)cc1`, the Tm shift relative to glycine control was 57.7% (active).

With `COc1ccc(CNC(=O)C2CCN(S(=O)(=O)c3ccc(SC)cc3)CC2)cc1`, the Tm shift relative to glycine control was 1%.

Turning to `COc1cc2c(cc1OC)C(C(=O)Nc1cc(C)c(OC)c(C)c1)CC(=O)N2` (stereo not given), the Tm shift relative to glycine control was 0.68%.

For the compound `CCc1ccc(CNC(=O)C2CCN(c3nnc(C)c4c(C)n(-c5ccc(C)cc5)nc34)CC2)cc1`, the Tm shift relative to glycine control is -2.58%.

Regarding `Cc1ccc(SCc2c(C(=O)N/N=C/c3cccnc3)nnn2-c2nonc2N)cc1`, the Tm shift relative to glycine control is 30.3% (active).

Turning to `COc1cc(OC)c(C(=O)NNC(=O)c2ccccc2-n2cccc2)cc1OC`, the Tm shift relative to glycine control was -0.41%.

`COc1cccc(-n2c(SCC(=O)c3c[nH]c4ccccc34)nc3ccccc3c2=O)c1`: the Tm shift relative to glycine control was 8.21%.

Consider `CN(Cc1ccc(F)cc1Cl)S(=O)(=O)c1cccs1`, for which the Tm shift relative to glycine control was 1.26%.

Take `S=c1[nH]c2ccccc2c2ccccc12`: the Tm shift relative to glycine control is -5.09%.

Regarding `CN(NC(=O)c1ccccc1)c1nc2ccccc2nc1C(F)(F)F`, the Tm shift relative to glycine control was 11.4% (active).

On to `Cc1cccc(C)c1NC(=O)CSc1nc2c([nH]1)c(=O)n(C)c(=O)n2C`, for which the Tm shift relative to glycine control was -0.47%.

For `O=c1ccn([C@@H]2O[C@H](CNS(=O)(=O)c3cc4ccccc4s3)[C@@H](O)[C@H]2O)c(=O)[nH]1`, the Tm shift relative to glycine control is -1.03%.

Regarding `Cc1ccc(NC(=O)Nc2cc(-c3ccccc3)nn2C)cc1Cl`, the Tm shift relative to glycine control was 47.8% (active).

Take `CC1=CC=CC2=N/C(=N\S(=O)(=O)c3ccc(F)cc3F)c3ccccc3CN12`: the Tm shift relative to glycine control is -0.65%.

Consider `Cc1cc(C)cc(NC(=O)Cn2cnc3c(nnn3Cc3ccc(F)cc3)c2=O)c1`, for which the Tm shift relative to glycine control is 3.35%.

Regarding `COc1ccc(NC(=O)N2CCCC2C(=O)NCc2ccccc2Cl)cc1` (stereo not given), the Tm shift relative to glycine control is -2.42%.

With `CC(C)C(=O)Nc1cccc(C(=O)Nc2ccc3c(c2)OCO3)c1`, the Tm shift relative to glycine control is -22.3%.

With `COc1ccc2oc(-c3cccc(NC(=O)CSc4ccc(Cl)cc4)c3)nc2c1`, the Tm shift relative to glycine control was 13.7% (active).

`C/C(N)=C(/C#N)C(=O)COC(=O)c1cc(-c2cccc(Br)c2)nc2ccccc12`: the Tm shift relative to glycine control was 30.1% (active).

On to `CCn1cc(NC(=O)Nc2ccc(OC)c(OC)c2)c(C(N)=O)n1`, for which the Tm shift relative to glycine control was -1.66%.

In the case of `COc1ccc2[nH]c3c(C)c4cc[n+](C)cc4c(C)c3c2c1`, the Tm shift relative to glycine control is -0.08%.

Consider `COc1ccc(CC(=O)N/N=C/c2cc([N+](=O)[O-])cc(Br)c2O)cc1`, for which the Tm shift relative to glycine control is 7.97%.

For the compound `Cc1ccc(OCC(=O)Nc2ccc(C(=O)O)cc2NC(=O)COc2ccc(C)c(C)c2)cc1C`, the Tm shift relative to glycine control is -0.84%.

As for `Brc1ccc(-c2csc(N/N=C/c3cccnc3)n2)cc1`, the Tm shift relative to glycine control was 3.34%.

`Cc1cccc(C(=O)Nc2ccc(Oc3cnccn3)cc2)c1`: the Tm shift relative to glycine control is 1.77%.

Take `CCOC(=O)C1=C(CN2CCCCCC2)NC(=O)NC1c1cccc([N+](=O)[O-])c1` (stereo not given): the Tm shift relative to glycine control was 0.15%.

For `Cc1ccc(-c2nnc(SCC(=O)N/N=C/c3cccs3)n2-c2ccc(C)cc2)cc1`, the Tm shift relative to glycine control was -6.78%.

Take `CN(c1ccc(C(=O)N2CCc3ccccc3C2)cc1)S(C)(=O)=O`: the Tm shift relative to glycine control is -0.88%.

As to `O=[N+]([O-])c1ccc(COc2ccccc2CN2CCOCC2)cc1`, the Tm shift relative to glycine control is -1.9%.

As to `Cc1cccc(-c2nc(Nc3ccc(O)cc3)c3ccccc3n2)c1`, the Tm shift relative to glycine control was 44.7% (active).

For the compound `Cc1cc(C)c(OCC(=O)N(Cc2cccs2)C2CCS(=O)(=O)C2)c(C)c1` (stereo not given), the Tm shift relative to glycine control was -2.05%.

On to `CCCSC1=C(C#N)C(c2ccccc2C)C(C(=O)OC)C(=O)N1` (stereo not given), for which the Tm shift relative to glycine control is -0.63%.

As for `Cc1cccc(/C=N/NC(=O)CNc2cccc3ccccc23)n1`, the Tm shift relative to glycine control was 4.98%.

Consider `Cc1ccc(C2CC(c3cccc(NS(C)(=O)=O)c3)=NN2S(C)(=O)=O)cc1` (stereo not given), for which the Tm shift relative to glycine control was -1.41%.

On to `COc1ccc(NC(=O)C2=CC(c3ccc(OC)c(OC)c3)=NS(=O)(=O)N2C)cc1`, for which the Tm shift relative to glycine control was -11.9%.

Consider `OCC1(Cc2ccccc2C(F)(F)F)CCN(Cc2ccncc2)CC1`, for which the Tm shift relative to glycine control is -1.43%.

For `COc1ccc(S(=O)(=O)NCC(c2ccco2)N2CCOCC2)cc1` (stereo not given), the Tm shift relative to glycine control was 0.48%.

In the case of `O=C(CSc1ccccn1)Nc1nc2c(ccc3ccccc32)s1`, the Tm shift relative to glycine control is -2.83%.

Consider `NC(=O)C[n+]1cccc(C(N)=O)c1`, for which the Tm shift relative to glycine control was -0.09%.

In the case of `CCOC(=O)N1CCN(C(=O)COc2ccc3oc4c(c3c2)CCCC4)CC1`, the Tm shift relative to glycine control is 1.71%.

For `CCC(C(=O)NCCC(C)C)N(Cc1ccccc1Cl)C(=O)c1snc(C(N)=O)c1N` (stereo not given), the Tm shift relative to glycine control was -0.19%.

On to `CC1(C)Cc2c(sc(NC(=O)C(=O)N3CCOCC3)c2C#N)CO1`, for which the Tm shift relative to glycine control is 2.25%.

Regarding `CC(C)c1cc(CN2CCOCC2)cc(C(C)C)c1O`, the Tm shift relative to glycine control is -0.77%.

As to `CCN(CC(=O)NC(C)C)C(=O)c1cc(S(=O)(=O)N2CCCCC2)ccc1N1CCCCC1`, the Tm shift relative to glycine control is -0.99%.

For the compound `O=C(NCC(O)c1ccc([N+](=O)[O-])cc1)C1CCCCC1` (stereo not given), the Tm shift relative to glycine control was -0.64%.

For `CCc1ccc(-c2cc(C)no2)cc1S(=O)(=O)NCCc1ccc(S(N)(=O)=O)cc1`, the Tm shift relative to glycine control is -4.05%.

Regarding `O=C(N/N=C/c1c(Cl)[nH]c2ccccc12)c1sc2ccccc2c1Cl`, the Tm shift relative to glycine control was 28.2% (active).

Regarding `CCc1nc(Nc2ccc(NC(C)=O)cc2)c2oc3ccccc3c2n1`, the Tm shift relative to glycine control was 10% (active).

On to `O=C(O)CC1(CC(=O)Nc2cccc(C(F)(F)F)c2)CCCC1`, for which the Tm shift relative to glycine control is -1.43%.

Take `NC(=O)C(Cc1ccccc1)NC(=O)C12CC3CC(CC(C3)C1)C2` (stereo not given): the Tm shift relative to glycine control was 1.38%.

`Cc1nc(NNC(=O)c2ccccc2)cc(-c2ccccc2)n1`: the Tm shift relative to glycine control was -0.16%.

With `Cc1cccc([C@@H]2[C@@H]3C(=O)N(Cc4ccccc4)C(=O)[C@@H]3[C@]3(C)C(=O)N(c4ccc(Br)cc4)C(=O)N23)c1`, the Tm shift relative to glycine control was -3.72%.

Regarding `COc1ccccc1NC(=O)CN1CCN(S(=O)(=O)c2ccc(Br)cc2)CC1`, the Tm shift relative to glycine control was 24.1% (active).

`Cc1ccc(-c2cc(C(=O)NN)n[nH]2)o1`: the Tm shift relative to glycine control was -1.08%.

`O=C(CSc1ncnc2scc(-c3ccccc3)c12)NCc1ccc2c(c1)OCO2`: the Tm shift relative to glycine control is -0.99%.

With `O=C(Nc1cccc(-c2nc3ccccc3[nH]2)c1)c1ccc(C(=O)Nc2cccc(-c3nc4ccccc4[nH]3)c2)cc1`, the Tm shift relative to glycine control was 27.9% (active).

Regarding `Cc1ccc(Nc2nc(C)cc(C)c2C(N)=O)cc1`, the Tm shift relative to glycine control is -2.09%.

Regarding `Cc1c(C(=O)NNC(=O)c2ccncc2)oc2ccccc12`, the Tm shift relative to glycine control was 2.4%.

For `CCc1cccc(NC(=O)COC(=O)C2CCN(c3ccc(C(F)(F)F)cn3)CC2)c1`, the Tm shift relative to glycine control is 12.6% (active).

With `O=C(N/N=C/c1ccc(OCC2COCCO2)cc1)c1ccc(Br)cc1` (stereo not given), the Tm shift relative to glycine control is 8.82%.

For the compound `O=C(Cc1cccc2ccccc12)NNC(=O)Nc1ccc(Cl)cc1`, the Tm shift relative to glycine control was 29.1% (active).

For `O=C(C(=O)N1CCc2ccccc2C1)c1c[nH]c2ccccc12`, the Tm shift relative to glycine control was 1.51%.

On to `C/C(=N\NS(=O)(=O)c1ccc(Cl)cc1)c1ccc(NC(=O)c2ccco2)cc1`, for which the Tm shift relative to glycine control is -5.45%.

In the case of `O=C(COc1ccc([N+](=O)[O-])cc1)Nc1cccc(C(=O)Nc2ccccc2C(=O)O)c1`, the Tm shift relative to glycine control was 10.6% (active).

On to `CCOC(=O)CNc1nc(Cl)nc(Nc2ccc(OC)cc2OC)n1`, for which the Tm shift relative to glycine control was 13.1% (active).

Consider `COc1cccc(NS(=O)(=O)c2ccc(-c3coc(C)n3)cc2)c1`, for which the Tm shift relative to glycine control is -0.18%.

As to `CCCc1nc(SCC(=O)Nc2ccc(S(=O)(=O)N(C)C)cc2)c2ccccc2n1`, the Tm shift relative to glycine control is 17.5% (active).

In the case of `O=C1NC(c2ccc(-c3ccccc3[N+](=O)[O-])o2)C(C(=O)c2ccc(Cl)cc2)C(O)(C(F)(F)F)N1` (stereo not given), the Tm shift relative to glycine control is -17.2%.
